Results reported in the supplement of paper PMC10849652.
Targets with a hit are over-represented here; the source holds about 7,900 in all. About 0.6% of all pairs of compound and target were hits. Unmarked numbers belong to inactive results.

What was measured:
Test in all cases: log2 fold change, soluble protein after heating vs DMSO (PISA); higher = thermal stabilisation; K562 cells, 10 uM, 30 min; active = over 0.2 and 3.5 SD of the protein, either way, in both replicates (recomputed)
[1] = compound: COC1=CC=C(C=C1)CN2C=CC3=C2C=C(C=C3)C(=O)NO
Summary of the method: (§1)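 Values are thermal stability changes relative to control samples and are taken from duplicates. They are stated as log2 fold changes. Before quantification by TMTpro 16plex LC-MS/MS with equalised channel sums, K562 cells at 2×10^6 cells/mL were treated with 10 μM compound for 30 min, heated in aliquots for 3 min across 48°C-58°C, pooled, extracted in PBS with 0.5% NP-40 at 4°C, and centrifuged at 21,000xg for 90 min to give the soluble supernatant.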

filanesib = compound: CON(C)C(=O)N1N=C(c2cc(F)ccc2F)S[C@@]1(CCCN)c1ccccc1 [filanesib]
Summary of the method: as §1

zotarolimus = compound: CO[C@H]1C[C@@H]2CC[C@@H](C)[C@@](O)(O2)C(=O)C(=O)N2CCCC[C@H]2C(=O)O[C@H]([C@H](C)C[C@@H]2CC[C@H](n3cnnn3)[C@H](OC)C2)CC(=O)[C@H](C)/C=C(\C)[C@@H](O)[C@@H](OC)C(=O)[C@H](C)C[C@H](C)/C=C/C=C/C=C/1C [zotarolimus]
Summary of the method: as §1

idasanutlin = compound: COc1cc(C(=O)O)ccc1NC(=O)[C@@H]1N[C@@H](CC(C)(C)C)[C@](C#N)(c2ccc(Cl)cc2F)[C@H]1c1cccc(Cl)c1F [idasanutlin]
Summary of the method: as §1

alisertib = compound: COc1cc(Nc2ncc3c(n2)-c2ccc(Cl)cc2C(c2c(F)cccc2OC)=NC3)ccc1C(=O)O [alisertib]
Summary of the method: as §1

[2] = compound: COc1cc2nc(-c3cc(F)ccc3O)nc(N[C@@H]3CNC[C@H]3C(C)(C)O)c2cc1OC
Summary of the method: as §1

gefitinib = compound: COc1cc2ncnc(Nc3ccc(F)c(Cl)c3)c2cc1OCCCN1CCOCC1 [gefitinib]
Summary of the method: as §1

[3] = compound: COc1cccc2cc(-c3nc([C@H]4CC[C@H](C(=O)O)CC4)n4ncnc(N)c34)[nH]c12
Summary of the method: as §1

lapatinib = compound: CS(=O)(=O)CCNCc1ccc(-c2ccc3ncnc(Nc4ccc(OCc5cccc(F)c5)c(Cl)c4)c3c2)o1 [lapatinib]
Summary of the method: as §1

pictilisib = compound: CS(=O)(=O)N1CCN(Cc2cc3nc(-c4cccc5[nH]ncc45)nc(N4CCOCC4)c3s2)CC1 [pictilisib]
Summary of the method: as §1

Sequence of UniProt Q9NV70 (Q9NV70 whole entry, looked up): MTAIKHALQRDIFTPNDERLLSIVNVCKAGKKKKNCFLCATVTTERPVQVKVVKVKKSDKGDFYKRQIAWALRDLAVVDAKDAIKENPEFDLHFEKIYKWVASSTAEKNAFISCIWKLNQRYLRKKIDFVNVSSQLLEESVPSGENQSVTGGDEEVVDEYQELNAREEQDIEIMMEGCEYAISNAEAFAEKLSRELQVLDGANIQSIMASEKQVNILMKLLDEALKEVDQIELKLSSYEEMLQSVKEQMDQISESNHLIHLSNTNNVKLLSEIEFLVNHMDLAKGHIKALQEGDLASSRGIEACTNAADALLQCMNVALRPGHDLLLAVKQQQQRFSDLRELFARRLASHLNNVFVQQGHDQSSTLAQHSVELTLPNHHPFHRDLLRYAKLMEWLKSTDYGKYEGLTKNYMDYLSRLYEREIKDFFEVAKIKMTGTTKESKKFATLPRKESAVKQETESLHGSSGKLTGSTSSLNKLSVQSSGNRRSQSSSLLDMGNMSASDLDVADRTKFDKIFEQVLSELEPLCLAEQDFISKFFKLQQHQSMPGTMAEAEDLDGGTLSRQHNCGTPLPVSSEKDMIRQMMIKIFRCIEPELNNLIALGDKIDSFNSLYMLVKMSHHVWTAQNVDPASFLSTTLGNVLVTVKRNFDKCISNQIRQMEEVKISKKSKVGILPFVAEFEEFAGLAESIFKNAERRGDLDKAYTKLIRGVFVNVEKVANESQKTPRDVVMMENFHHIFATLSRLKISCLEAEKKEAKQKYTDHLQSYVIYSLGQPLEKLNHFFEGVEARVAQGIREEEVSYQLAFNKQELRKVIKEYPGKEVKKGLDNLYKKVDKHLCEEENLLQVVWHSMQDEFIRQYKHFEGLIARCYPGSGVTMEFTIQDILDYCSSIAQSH
Sequence of UniProt P68104 (P68104 whole entry, looked up): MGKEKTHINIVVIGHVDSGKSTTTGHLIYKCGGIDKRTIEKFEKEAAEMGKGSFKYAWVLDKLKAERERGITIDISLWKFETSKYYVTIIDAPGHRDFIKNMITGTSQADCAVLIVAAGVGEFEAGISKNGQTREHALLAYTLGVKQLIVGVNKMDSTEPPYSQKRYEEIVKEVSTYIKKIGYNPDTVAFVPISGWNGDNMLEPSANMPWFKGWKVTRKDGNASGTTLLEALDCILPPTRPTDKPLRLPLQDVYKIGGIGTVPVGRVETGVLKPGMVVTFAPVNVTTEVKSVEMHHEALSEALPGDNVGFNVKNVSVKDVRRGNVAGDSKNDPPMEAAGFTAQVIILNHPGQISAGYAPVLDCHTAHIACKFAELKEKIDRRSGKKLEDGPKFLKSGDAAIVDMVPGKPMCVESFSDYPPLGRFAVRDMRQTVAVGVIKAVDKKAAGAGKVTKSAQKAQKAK
Sequence of UniProt Q9UK59 (Q9UK59 whole entry, looked up): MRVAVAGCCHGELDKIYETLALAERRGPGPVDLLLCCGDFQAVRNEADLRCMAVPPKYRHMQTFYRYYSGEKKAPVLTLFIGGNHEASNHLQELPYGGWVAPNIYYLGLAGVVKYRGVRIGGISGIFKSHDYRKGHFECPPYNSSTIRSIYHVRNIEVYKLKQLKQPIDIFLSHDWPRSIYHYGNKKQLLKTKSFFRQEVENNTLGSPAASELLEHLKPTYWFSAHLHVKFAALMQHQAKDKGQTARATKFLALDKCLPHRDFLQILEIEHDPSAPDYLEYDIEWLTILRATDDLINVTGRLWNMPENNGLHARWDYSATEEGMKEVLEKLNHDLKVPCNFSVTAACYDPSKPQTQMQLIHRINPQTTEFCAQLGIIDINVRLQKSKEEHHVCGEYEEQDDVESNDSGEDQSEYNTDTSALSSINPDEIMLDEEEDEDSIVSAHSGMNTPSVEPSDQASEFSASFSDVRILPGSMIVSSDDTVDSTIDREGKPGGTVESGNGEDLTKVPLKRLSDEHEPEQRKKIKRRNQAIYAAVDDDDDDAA
Sequence of UniProt Q8IYI6 (Q8IYI6 whole entry, looked up): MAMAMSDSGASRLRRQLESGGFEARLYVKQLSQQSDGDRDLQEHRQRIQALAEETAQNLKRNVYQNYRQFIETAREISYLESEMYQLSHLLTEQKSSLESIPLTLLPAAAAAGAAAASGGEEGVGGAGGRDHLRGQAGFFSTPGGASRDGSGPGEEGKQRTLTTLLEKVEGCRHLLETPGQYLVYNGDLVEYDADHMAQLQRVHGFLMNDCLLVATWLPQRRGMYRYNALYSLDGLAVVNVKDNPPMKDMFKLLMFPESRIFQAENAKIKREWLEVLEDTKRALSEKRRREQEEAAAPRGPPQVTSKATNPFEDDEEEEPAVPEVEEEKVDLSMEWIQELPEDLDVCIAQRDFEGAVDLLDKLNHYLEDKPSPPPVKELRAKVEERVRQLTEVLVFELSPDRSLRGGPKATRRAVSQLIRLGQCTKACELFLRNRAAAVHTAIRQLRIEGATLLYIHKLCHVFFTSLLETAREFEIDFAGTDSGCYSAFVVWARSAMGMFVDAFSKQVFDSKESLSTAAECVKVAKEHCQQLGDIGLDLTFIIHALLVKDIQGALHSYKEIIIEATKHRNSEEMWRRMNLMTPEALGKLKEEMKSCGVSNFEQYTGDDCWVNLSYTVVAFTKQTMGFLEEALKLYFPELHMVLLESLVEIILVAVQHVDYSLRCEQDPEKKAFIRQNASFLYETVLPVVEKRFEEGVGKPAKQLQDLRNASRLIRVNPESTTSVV
Sequence of UniProt O60573 (O60573 whole entry, looked up): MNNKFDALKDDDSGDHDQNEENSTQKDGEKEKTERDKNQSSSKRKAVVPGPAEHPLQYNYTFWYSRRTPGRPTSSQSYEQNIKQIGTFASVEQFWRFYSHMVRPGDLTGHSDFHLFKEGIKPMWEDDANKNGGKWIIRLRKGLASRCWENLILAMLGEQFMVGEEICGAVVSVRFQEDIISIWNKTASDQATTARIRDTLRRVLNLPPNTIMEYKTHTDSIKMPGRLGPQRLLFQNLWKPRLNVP
Sequence of UniProt Q9H773 (Q9H773 whole entry, looked up): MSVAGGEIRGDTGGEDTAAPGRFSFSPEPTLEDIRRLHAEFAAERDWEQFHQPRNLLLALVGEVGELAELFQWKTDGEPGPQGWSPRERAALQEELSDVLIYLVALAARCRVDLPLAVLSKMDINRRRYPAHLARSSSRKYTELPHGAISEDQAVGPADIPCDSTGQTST
Sequence of UniProt P24534 (P24534 whole entry, looked up): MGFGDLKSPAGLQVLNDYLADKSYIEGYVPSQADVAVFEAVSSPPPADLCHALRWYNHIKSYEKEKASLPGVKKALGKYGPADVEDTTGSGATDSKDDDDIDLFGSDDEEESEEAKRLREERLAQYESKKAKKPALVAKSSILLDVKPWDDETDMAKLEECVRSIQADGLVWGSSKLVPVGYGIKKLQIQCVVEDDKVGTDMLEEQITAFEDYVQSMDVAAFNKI
Sequence of UniProt O60911 (O60911 whole entry, looked up): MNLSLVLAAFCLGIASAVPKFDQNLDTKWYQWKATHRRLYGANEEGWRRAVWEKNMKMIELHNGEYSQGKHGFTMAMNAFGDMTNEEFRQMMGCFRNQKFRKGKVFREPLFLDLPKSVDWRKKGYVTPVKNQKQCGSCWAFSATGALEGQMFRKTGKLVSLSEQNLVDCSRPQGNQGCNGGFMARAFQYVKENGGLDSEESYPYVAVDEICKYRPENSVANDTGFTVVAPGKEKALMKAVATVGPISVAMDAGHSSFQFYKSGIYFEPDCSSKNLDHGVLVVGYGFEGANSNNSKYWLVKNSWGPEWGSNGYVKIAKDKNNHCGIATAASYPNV
Sequence of UniProt Q99848 (Q99848 whole entry, looked up): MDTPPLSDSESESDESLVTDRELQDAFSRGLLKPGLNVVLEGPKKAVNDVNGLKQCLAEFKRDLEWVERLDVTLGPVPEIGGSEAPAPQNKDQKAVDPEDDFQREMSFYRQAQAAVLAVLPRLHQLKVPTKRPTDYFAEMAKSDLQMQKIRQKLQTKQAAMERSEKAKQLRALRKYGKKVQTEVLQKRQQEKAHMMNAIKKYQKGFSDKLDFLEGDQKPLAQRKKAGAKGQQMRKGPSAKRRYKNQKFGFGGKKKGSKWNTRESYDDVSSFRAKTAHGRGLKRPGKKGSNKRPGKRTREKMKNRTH
Sequence of UniProt O00148 (O00148 whole entry, looked up): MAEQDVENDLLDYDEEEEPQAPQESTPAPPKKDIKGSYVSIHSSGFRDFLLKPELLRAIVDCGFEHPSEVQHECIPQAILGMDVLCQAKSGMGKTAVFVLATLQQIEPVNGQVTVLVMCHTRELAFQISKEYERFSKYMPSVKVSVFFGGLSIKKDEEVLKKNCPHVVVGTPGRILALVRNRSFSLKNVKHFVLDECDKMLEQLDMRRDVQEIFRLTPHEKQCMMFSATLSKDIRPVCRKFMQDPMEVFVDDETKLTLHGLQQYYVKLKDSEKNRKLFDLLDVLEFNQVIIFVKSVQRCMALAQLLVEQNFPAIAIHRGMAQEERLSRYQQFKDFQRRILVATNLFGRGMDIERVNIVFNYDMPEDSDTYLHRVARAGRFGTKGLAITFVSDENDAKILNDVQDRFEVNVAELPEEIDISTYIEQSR
Sequence of UniProt Q9H410 (Q9H410 whole entry, looked up): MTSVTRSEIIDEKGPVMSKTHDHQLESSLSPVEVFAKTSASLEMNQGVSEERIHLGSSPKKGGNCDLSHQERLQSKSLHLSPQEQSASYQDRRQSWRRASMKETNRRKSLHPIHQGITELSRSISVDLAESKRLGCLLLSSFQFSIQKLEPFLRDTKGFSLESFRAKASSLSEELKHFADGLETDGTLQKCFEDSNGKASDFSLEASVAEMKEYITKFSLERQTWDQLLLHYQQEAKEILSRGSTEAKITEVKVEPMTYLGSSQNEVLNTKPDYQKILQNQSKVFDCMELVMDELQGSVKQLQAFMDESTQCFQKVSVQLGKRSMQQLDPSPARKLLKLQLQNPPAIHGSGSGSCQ
Sequence of UniProt Q15369 (Q15369 whole entry, looked up): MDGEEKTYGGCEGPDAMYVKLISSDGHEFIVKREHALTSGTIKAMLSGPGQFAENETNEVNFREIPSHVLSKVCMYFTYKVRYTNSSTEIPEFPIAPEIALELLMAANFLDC
Sequence of UniProt Q96DA6 (Q96DA6 whole entry, looked up): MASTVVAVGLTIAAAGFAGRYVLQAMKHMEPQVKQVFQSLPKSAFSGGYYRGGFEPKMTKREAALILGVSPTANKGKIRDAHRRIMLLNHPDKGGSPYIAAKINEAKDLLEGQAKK

Target	log2 fold change [1]	log2 fold change (filanesib)	log2 fold change (zotarolimus)	log2 fold change (idasanutlin)	log2 fold change (alisertib)	log2 fold change [2]	log2 fold change (gefitinib)	log2 fold change [3]	log2 fold change (lapatinib)	log2 fold change (pictilisib)
FAM118A (UniProt Q9NWS6)	0.213	-0.15	0.032	-0.323	0.383	0.023	0.022	-0.044	0	0.207
EXOC8 (UniProt Q8IYI6)	0.005	-0.044	0.056	-0.072	0.014	0.038	-0.047	-0.003	-0.054	-0.156
EXOC1 (UniProt Q9NV70)	-0.056	0.01	0.038	-0.084	0.015	0.131	-0.045	-0.129	-0.011	-0.021
DBT (UniProt P11182)	0.009	0.012	0.007	0.015	0.003	-0.006	-0.021	0.039	0.004	0.052
DNAJC1 (UniProt Q96KC8)	-0.023	-0.138	-0.039	-0.064	0.001	-0.17	0.008	0.022	-0.078	0.017
FADS1, A0A0A0MR51	-0.31 (active)	-0.112	-0.004	0.055	-0.007	-0.111	0.049	0.009	0.044	-0.092
DDX39A (UniProt O00148)	0.135	-0.021	-0.017	-0.093	0.066	-0.16	-0.015	-0.028	-0.007	0.012
FADS1 (UniProt F5GYH4)	-0.373	–	–	–	–	–	–	–	–	–
EXOC6 (UniProt Q8TAG9)	-0.021	0.017	0.151	-0.058	-0.013	0.119	-0.037	-0.101	-0.052	-0.003
EEF1B2 (UniProt P24534)	0.033	0.031	0.035	0.007	0.023	0.03	0.024	-0.061	-0.029	0.014
CTSV (UniProt O60911)	-0.006	-0.112	-0.011	-0.036	-0.042	-0.002	0.056	0.141	-0.064	0.135
DSN1 (UniProt Q9H410)	0.032	0.048	0.114	-0.013	0.018	-0.017	0.113	-0.23	-0.028	–
DIAPH1 (UniProt O60610)	0.008	0.083	0.081	0.04	-0.099	-0.06	0.046	-0.193	0.075	0.006
EEF1A1 (UniProt P68104)	0.081	-0.119	0.182	-0.086	-0.347	-0.216	-0.029	-0.034	0.1	–
DTYMK (UniProt P23919)	-0.043	-0.09	-0.023	-0.065	-0.014	0.047	-0.108	0.152	-0.026	-0.054
EBNA1BP2 (UniProt Q99848)	-0.054	0.686	0.069	0.283	-0.172	-0.095	-0.01	-0.216	0.153	-0.069

Target	log2 fold change [1]	log2 fold change (filanesib)	log2 fold change (zotarolimus)	log2 fold change (idasanutlin)	log2 fold change (alisertib)	log2 fold change [2]	log2 fold change (gefitinib)	log2 fold change [3]	log2 fold change (lapatinib)	log2 fold change (pictilisib)
DNAJC19 (UniProt Q96DA6)	0.096	-0.155	0.016	-0.004	-0.022	-0.205 (active)	0.006	0.045	-0.012	0.025
DCTPP1 (UniProt Q9H773)	0.023	-0.02	0.083	-0.061	-0.067	-0.091	0	0.038	-0.058	-0.05
EIF4G1 isoform 8 (UniProt Q04637)	0.01	0.067	-0.121	0.09	-0.007	-0.003	-0.114	-0.369	-0.073	-0.27
EIF4E2 (UniProt O60573)	-0.062	-0.089	0.058	0.024	0.059	-0.043	0.043	-0.251	0.033	–
DDX46 (UniProt Q7L014)	0.109	-0.003	0.046	0.029	0.434	0.001	0.041	-0.005	0.026	0.117
ERLIN1 (UniProt O75477)	-0.013	0.031	0.037	0.128	-0.092	-0.075	-0.051	-0.14	0.006	-0.107
ELOC (UniProt Q15369)	0.007	0.04	0.096	-0.009	-0.009	0.033	-0.006	0.011	-0.002	0.105
EIF4G3 isoform 3 (UniProt O43432)	-0.15	0.063	0.002	0	-0.003	-0.01	0.032	-0.32	0.142	–
CUX1 isoform 2 (UniProt Q13948)	-0.095	0.077	-0.007	-0.043	0.012	-0.062	-0.029	0.074	0.009	0.018
DBR1 (UniProt Q9UK59)	0.051	0.036	-0.003	0.015	-0.018	0.017	-0.049	0.054	-0.021	-0.064
DLD (UniProt P09622)	-0.003	-0.106	-0.032	0.004	-0.024	-0.056	-0.096	0.036	-0.015	0.067
CTSL (UniProt P07711)	-0.143	0.316 (active)	-0.041	0.125	-0.099	0.044	0.025	0.086	0.087	0.057
DHRS1 (UniProt Q96LJ7)	0.159	0.061	0.448	0.952 (active)	-0.025	0.115	0.494	-0.113	0.096	0.009
ERLIN2 (UniProt O94905)	-0.006	0.039	0.034	0.09	-0.085	-0.143	-0.058	-0.076	-0.019	-0.09
CYFIP1 (UniProt Q7L576)	0.053	-0.027	0.039	-0.028	0.061	-0.004	0.008	0.013	0.023	0.097
